Pf Dd2 inh: blocks in vitro growth of P. falciparum Dd2 | Potency, µM (series often up to 28.9 µM), without a hit: top-dose activity, negative = inhibition, usual class: inhibitors | P. falciparum Dd2 growth, SYBR Green, 72 h | AID 1347417 | 120,000 tested, 4.3% active; active = well fitted inhibition curve with a large enough effect;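 also: plate controls were DMSO vehicle for no effect and reference drug for full effect; nearly all actives have a fitted effect of over 65% in size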
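Infected erythrocytes (Dd2, 0.3% parasitemia, 2.5% hematocrit final) are added to compound in RPMI-1640/Albumax II medium, grown 72 h at 37C in low oxygen, then lysed with saponin/Triton-X containing SYBR Green and read by fluorescence.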
An asterisk follows results filed as active; i = inactive; [ ] = dose if it differs, or a comment. Many of the other results were omitted from the sample, so hits are more common in it than they were. Potency is read from the fitted curve at half-maximal effect.

SMILES | Pf Dd2 inh
CCCc1nc(-c2nc(C3CCOC3)no2)cs1 (stereo not drawn) | -9%
COc1cc(=O)n2c(c1C(=O)NCC1CCOc3ccccc3C1)CCNCC2 (stereo not drawn) | -5%
COc1cccc(-c2ccccc2NC(=O)C2CCN(Cc3ccc(F)cc3)CC2)c1 | 7.9µM*
COc1ccc(-c2cnnn2-c2ccc(NC(=O)c3ccc(S(=O)(=O)N(C)C)cc3)cc2)cc1 | i
Cc1cccc(OCC(=O)NCc2nnc3c(-c4nc(C(C)C)no4)cccn23)c1 | i
O=C(c1ccccc1OCC1CCCN(C2CCCCC2)C1)N1CCOCC1 (stereo not drawn) | -24%
O=C(NCc1cccc(Br)c1)c1ccc(NC(=O)N2CCCCc3ccccc32)cc1 | -3%
Cc1ccccc1C(=O)N(C)Cc1ccccc1C(F)(F)F | -20%[44.1 µM]
N[C@H]1[C@H](O)[C@@H](N2CCC(Cc3ccccc3)CC2)[C@@H]2OC[C@H]1O2 | i
C=CCCC(CN1CCCOCC1)Oc1ccc(Cn2ccnc2)cn1 (stereo not drawn) | i
COC(=O)c1c(-c2ccc(Cl)cc2)noc1N1CCN(c2ccccc2F)CC1 | 30%
COc1ccc(-n2nc(C(=O)Nc3ccc(Br)cc3C)c3c4ccccc4n(C)c3c2=O)cc1 | 44%
CSc1nccc(-c2cc(NCc3cccnc3)nc3[nH]ccc23)n1 | 10µM*
Cc1cc2nc3n(c(=O)c2n1CC(=O)Nc1ccccc1F)CCCCC3 | -24%
Cc1noc(-c2cn(C3CCN(C(=O)c4ccc[nH]4)C3)nn2)n1 (stereo not drawn) | i
COc1ccc(C(=O)N2CCC3(CC2)CC(O)CCO3)cc1 (stereo not drawn) | 28%
CCc1ccc(CNC(=O)c2cc3c(s2)-c2ccccc2OC3)cc1 | 11%
COc1ccc(NC(=O)N[C@H]2C[C@@H](c3nc(-c4ccc(F)cc4)no3)N(C)C2)cc1 | i
NCC(=O)N1CCCC(N2CCN(c3cccc(C(F)(F)F)c3)CC2)C1 (stereo not drawn) | -18%
OC1(CN2CCN(c3cnccn3)CC2)CNCCOC1 (stereo not drawn) | -7%
Cc1ccc(CNC(=O)C2CCN(c3cnn(Cc4ccccc4)c(=O)c3)C2)o1 (stereo not drawn) | i
O=C(CC(F)(F)F)N1CCOc2ccc(CN3CCc4ccccc4C3)cc2C1 | i
CCCC1(CO)CCCN(Cc2cn3ccc(C)cc3n2)C1 (stereo not drawn) | 10µM*
COc1cccc(-c2ccc3c(N)c(C(=O)Nc4cc(F)ccc4F)sc3n2)c1 | 43%[5.79 µM]
O=c1[nH]c(N2CCOCC2)nc2c1CCN(Cc1ccc(Cl)cc1F)CC2 | 0.32µM*
SMILES | Pf Dd2 inh
O=[S+]([O-])(c1ccccc1)N1CCn2c(nnc2-c2ccccc2)C1 | -6%
O=C(NCC1CN(C(=O)CCc2ccccc2)CC12CN(c1ccccc1)C2)c1ccccc1 (stereo not drawn) | i
O=C(CSc1ccncc1)N1CCN2C(=O)N(Cc3ccccc3)C(=O)[C@H]2C1 | i
COc1cccc(CN2C(=O)OC3(CCN(Cc4c[nH]c5ccccc45)CC3)C2(C)c2cccnc2)c1 (stereo not drawn) | 0.79µM*
COC(=O)c1ccc(Cl)cc1NC(=O)N1CCC(CN2CCC(C)CC2)CC1 | 10µM*
COCCNC(=O)c1ccc2c(c1)C1(CCN(C)C1)CN2Cc1csc(C)n1 (stereo not drawn) | i
O=C(Nc1ccccc1)C1=NO[C@@H]2CN(Cc3cc(F)ccc3F)C[C@H]12 | -25%[44.1 µM]
COc1ccccc1CNC(=O)c1ccc2c(c1)N(Cc1cc(C)ccc1C)C(=O)c1ccccc1S2 | 2.5µM*
Cc1cc(NC(=O)c2cc(Cl)ccc2Cl)ccc1-c1cc2ccccc2oc1=O | 11µM*
CCCc1cc(N2CCC(N[C@@H]3CCNC3)CC2)nc(C)n1 | -11%
c1ccc(-c2nc3ncccc3[nH]2)nc1 | 19%[44.1 µM]
O=C(NC1CCN(Cc2ccccc2)CC1)C1CCc2ncc(-c3ccsc3)n2C1 (stereo not drawn) | 8.9µM*
O=C(Cc1ccc(F)cc1)N1CCC(c2n[nH]c(=O)n2-c2ccccc2)CC1 | 12%
COC[C@@H]1CN(C(=O)c2ccc(C)nc2)C[C@H]1c1nc(C2CC2)no1 | 18%
COc1cccc([S+](=O)([O-])N2CCC(N3Cc4ccccc4C3=O)CC2)c1 | -3%
COc1ccccc1NC(=O)C1=C(C)Nc2ncnn2C1c1ccccc1C(=O)O (stereo not drawn) | 1.3µM*
COc1ccc(-c2noc([C@H](C)O)c2C(=O)NC(C)C)cc1 | -6%[44.1 µM]
O=C1NCc2ccccc2CC12CCCN(Cc1ccc(F)cc1)C2 (stereo not drawn) | -25%
COc1ccc(CC(=O)NCC(c2cccs2)S(=O)(=O)c2ccc(F)c(C)c2)cc1 (stereo not drawn) | i
Cc1ccc(-n2c(C3CCN(C(=O)c4cc(C)cc(C)c4)CC3)n[nH]c2=O)cc1 | i

Screening results deposited in PubChem by National Center for Advancing Translational Sciences (NCATS).
